Test results taken from PubChem BioAssay (NCI).
This is part of a sample that, as a whole, favours compounds with a hit. Of some 83,000 tested, about 20% had one in any assay.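 Single-dose data. Exposure time 48 hours. Values below 10 considered active.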 A number with no mark means an inactive call. The source made the active and inactive calls.

The compounds below were run on HL-60(TB) leukemia (assay: NCI-60 one-dose screen, 48 h (100 = growth as untreated, 0 = no growth, -100 = all killed)). Conditions: 10 µM unless noted.

Row | SMILES | growth
1 | O=C(COc1cccc(/C=C2\Oc3ccc4ccccc4c3C2=O)c1)c1ccc(Cl)cc1 | 107%
2 | CCN(Cc1ccccc1)c1ccc(SC#N)cc1 | 20.3%
3 | O=C1Cc2c([nH]c3ccc([N+](=O)[O-])cc23)-c2ccccc2N1 | -33.8% (active)
4 | CCn1cc(C(=O)NNC(=S)Nc2ccc(C)cc2)c(=O)c2ccc(C)nc21 | 94.5%
5 | Cc1ccc(NSc2ccccc2[N+](=O)[O-])cc1 | -6.97% (active)
6 | CCN(CC)C(=O)C1(C)CCCC2(C)c3cc(OC(C)=O)ccc3CCC12 (stereo not given) | 71.2%
7 | O=C1Nc2ccccc2/C1=C/c1nc2ccccc2c(=O)[nH]1 | 102%
8 | C[C@]12C[C@@H](c3ccoc3)OC(=O)[C@@H]1CC[C@]1(C)[C@@H]2CC[C@@H](O)[C@]1(C)O | 9.31% (active)
9 | COc1ccc(/C=C/C(=O)c2ccc(Nc3ncnc4ccccc34)cc2)cc1OC | 75.6%
10 | c1ccc2c(c1)Cc1ccccc1N2CCN1CCCCC1 | 85.1%
11 | O=C(Nc1ccc(Cl)cc1F)c1cc(Br)ccc1O | -39.8% (active)
12 | CNc1ccc(NC)c2c1C(=O)c1ccccc1C2=O | 87.3%
13 | Cc1cc(N[C@@H]2CCC[C@H](Nc3ccnc4cc(Cl)ccc34)C2)nc(N2CCCCCC2)n1 | -72.5% (active)
14 | Cc1ccccc1[P+](Cc1ccccc1)(c1ccccc1)c1ccccc1 | -26.9% (active)
15 | CCOc1ccccc1NC(=O)CCC(=O)OC | 78.7%
16 | [Ag].[Ag].[NH-]S(=O)(=O)c1ccc(N=Nc2cc(N=Nc3ccc(S([NH-])(=O)=O)cc3)c3c(NC(=O)C(Cl)Cl)cccc3c2OC(=O)C(Cl)Cl)cc1.[c-]1nccs1.[c-]1nccs1 | 44.2%
17 | COc1cc2c(cc1OCCCOC1=C=C=C(c3ccc4c(c3)c3cc(-c5ccc(OCCCOc6cc7c(cc6OC)C(=O)N6CCC[C@H]6C=N7)cc5)ccc3n4S(=O)(=O)c3ccc(C)cc3)C=C1)N=C[C@@H]1CCCN1C2=O | 10.5%
18 | Cc1ccc(/C(CS(=O)(=O)c2ccc(C)cc2)=N\O)cc1 | 99%
19 | CCOC(=O)c1cc(C(=O)c2cc(OC)c(OC)c(OC)c2)n2c1ccc1c3cccnc3ccc12 | 13.3%
20 | COc1cc(/C=C\C(C)=N\Nc2ccccc2)ccc1O | 3.74% (active)

Row | SMILES | growth
21 | COc1cccc(-c2nc3sccn3c2-c2ccnc(NCCNS(=O)(=O)c3ccccc3)n2)c1 | 69.9%
22 | CC(=O)c1ccc2c(ccc3ccccc32)c1 | 90.6%
23 | CC(C)CCC[C@@H](C)[C@H]1CCC2C3=CCC4C(=O)C=CC(=O)C4C3CC[C@@]21C (stereo not given in full) | -5.46% (active)
24 | Cc1ccc2c(n1)C(=O)c1[nH]c3ccccc3c1C2=O | 67.8%
25 | COc1ccc(CCN2C(=O)C(C)(C)SC2=S)cc1OC | 106%
26 | Cc1cccc(Cl)c1NC(=O)c1cnc(Nc2cc(N3CCOCC3)cc(N3CCOCC3)c2)s1 | 45.3%
27 | NC(=O)N/N=C/c1ccc(Br)o1 | 95.8%
28 | COc1cc(OC)cc(C2CC(=O)Nc3c2c(C)nn3-c2nc3ccccc3[nH]2)c1 (stereo not given) | 9.31% (active)
29 | O=c1[nH]c(=O)c2[nH]c(=O)[nH]c2[nH]1 | 100%
30 | COc1cc2nc(-c3ccc(Cl)cc3)cc(OCCCN3CCOCC3)c2cc1OC | 27%
31 | O=C(O)CSCc1nnc2n(Cc3ccccc3)c(=O)c3c4c(sc3n12)CCCC4 | 94.9%
32 | CC1=NC(=S)NC(c2ccccc2)/C1=C1/CC(c2ccccc2O)NN1 (stereo not given) | 97.2%
33 | c1nc(N2CCOCC2)c2[nH]ccc2n1 | 90.2%
34 | [O-]/[N+](=C\c1ccc(-n2cc(Cc3ccccc3Cc3cn(-c4ccc(/C=[N+](/[O-])c5ccccc5)cc4)nn3)nn2)cc1)c1ccccc1 | 98.4%
35 | CC(C)[C@H](CO)Nc1nc(Nc2ccc(C(=O)NCCNS(=O)(=O)c3cccc4c(N(C)C)cccc34)c(Cl)c2)c2ncn(C(C)C)c2n1 | -36.7% (active)
36 | O=C1/C(=C/c2ccc([N+](=O)[O-])s2)Oc2ccc(Cl)cc21 | -20.6% (active)
37 | Cc1cc(O)cc2c1[C@H]1CC[C@]3(C)[C@@H](O)CC[C@H]3[C@@H]1C=C2 | 70.6%
38 | C=C1CC[C@@H]2[C@](C)(COC(C)=O)[C@H](OC(C)=O)CC[C@@]2(C)[C@@H]1C/C=C1/C(=O)OC[C@H]1OC(C)=O | 79.1%
39 | S=C(Sc1ccc(Cl)cc1)Sc1ccc(Cl)cc1 | -63.7% (active)
40 | O=C(CCN1CCCC1)Nc1ccc2c(Nc3ccc(Br)cc3)c3ccccc3nc2c1 | -54.6% (active)
